Results from PubChem BioAssay (NCI).
About 83,000 compounds went through this panel and 20% of them were active in at least one assay; those are over-represented in the sample as a whole.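 Step 1: grow cells in 96-well plates. Step 2: add test compound at a single concentration. Step 3: incubate 48 h. Step 4: record percent growth.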 Active and inactive are the calls of the source. How the source made its calls: active means growth percent below 10; inactive means the rest.

Columns and labels:
Assay in all cases: NCI-60 one-dose screen, 48 h (100 = growth as untreated, 0 = no growth, -100 = all killed)
Conditions in all cases: 10 µM unless noted
[1] = tested on: DU-145 prostate
[2] = tested on: K-562 leukemia
[3] = tested on: MALME-3M melanoma
[4] = tested on: MDA-MB-231 breast
[5] = tested on: RXF 393 renal
[6] = tested on: SF-268 CNS
[7] = tested on: SF-295 CNS
[8] = tested on: SF-539 CNS
[9] = tested on: M14 melanoma
[10] = tested on: UACC-257 melanoma

Measured: growth

COc1cccc(/C=C\C(=O)c2ccccc2)c1
inactive: [1] 53.8% | [2] 31% | [3] 83.4% | [4] 88.5% | [5] 50.2% | [6] 60.4% | [7] 77.5% | [8] 87.7% | [9] 85.1%

OCCNCCNc1c2ccccc2nc2ccccc12
inactive: [1] 88.3% | [2] 69.8% | [3] 42.1% | [4] 57.9% | [5] 102% | [6] 55.9% | [7] 95.4% | [8] 69.8% | [10] 102% | [9] 90.9%

COc1ccc(-c2cc(C(=O)N=Nc3c(O)[nH]c4ccccc34)no2)cc1
inactive: [1] 104% | [2] 90.7% | [3] 102% | [4] 96.9% | [5] 102% | [6] 99.4% | [7] 102% | [8] 100% | [10] 114% | [9] 101%

Oc1cc(O)c2c(=S)cc(-c3ccc(Cl)cc3)oc2c1
inactive: [1] 36.9% | [2] 28.2% | [3] 22.7% | [4] 21.6% | [5] 64.6% | [6] 36.8% | [7] 91.4% | [10] 32.9% | [9] 31.4%

Nc1cccc(-c2nc3sccn3c2-c2ccnc(NCCCNS(=O)(=O)c3ccc(C(F)(F)F)cc3)n2)c1
active: [2] 8.49% | [3] -2.19% | [7] -11.3% | [9] 9.8%
inactive: [1] 13.5% | [4] 21% | [5] 19.7% | [6] 14.6% | [8] 16.5% | [10] 18.8%

O=C(O)c1cccc2c1-c1ccccc1C2=O
inactive: [1] 114% | [2] 119% | [3] 85.8% | [4] 96% | [5] 90.4% | [6] 105% | [7] 96.6% | [8] 97.9% | [9] 94.5%

O=c1cc(-c2ccccc2)[nH]c2ccccc12
inactive: [1] 17.6% | [2] 32.6% | [3] 50% | [4] 95.6% | [5] 36.1% | [6] 50.5% | [7] 16.4% | [9] 15.9%
active: [8] 4.43%

COc1ccc(-c2csc(NC(=O)CN3CCN(c4cc5c(cc4F)c(=O)c(C(=O)O)cn5C4CC4)CC3)n2)cc1
inactive: [1] 30.2% | [2] 19% | [3] 15.4% | [4] 11.9% | [5] 18.7% | [6] 29.2% | [9] 20.3%
active: [7] -4.67% | [10] -13.4%

CC1CN(C(C)C)C(=S)N(c2ccccc2)C1=O (stereo not drawn)
inactive: [1] 103% | [2] 95.9% | [3] 82% | [4] 90.4% | [5] 102% | [6] 98.8% | [7] 108% | [8] 96.4% | [9] 93.2%

COc1ccc(C(=O)c2sc3nc4c(cc3c2N)CCCC4)cc1OC
inactive: [1] 62% | [2] 10.9% | [3] 63% | [4] 46.3% | [5] 31.6% | [6] 63.9% | [7] 28.6% | [10] 79.6% | [9] 27.7%

COC(=S)SCN(CSC(=S)OC)c1ccc(Cl)cc1
inactive: [1] 110% | [2] 90.1% | [3] 75.1% | [4] 66.1% | [5] 95.3% | [6] 94.2% | [7] 84.8% | [8] 84.8% | [9] 77%

C/C(Cc1ccc(Cl)cc1)=C(\c1ccc(OCCN2CCCCCC2)cc1)c1ccc(OC(=O)C2CCCCC2)cc1
inactive: [1] 70.4% | [2] 11.4% | [3] 85.7% | [4] 85.4% | [5] 56.2% | [6] 57% | [7] 89.8% | [8] 74.2% | [10] 91% | [9] 12.7%

Cc1cc2cc3cc(C)c(N(C)C)cc3nc2cc1N(C)C
inactive: [1] 25.4% | [2] 41.5% | [3] 28.4% | [4] 63.2% | [5] 24% | [6] 13.9% | [7] 19.4% | [9] 37.4%
active: [8] 8.78%

CN(C)c1ccc(/C=C\C2=[N+](C)c3ccccc3C2(C)C)cc1
active: [6] 6% | [7] -23.9%
inactive: [1] 16.3% | [2] 90.8% | [3] 20.8% | [4] 23% | [5] 37.3% | [8] 22.1% | [9] 18%

Cc1ccc(SCN2CCN(c3cccc(Cl)c3)CC2)cc1
inactive: [1] 116% | [2] 118% | [3] 87.3% | [4] 84.3% | [5] 108% | [6] 100% | [7] 97.3% | [8] 96.2% | [9] 96.9%

COc1ccc2nc3cc(Cl)ccc3c(N3CCN(c4nccc(Nc5ccccc5)n4)CC3)c2c1
inactive: [1] 75.2% | [2] 41.5% | [3] 110% | [4] 70.2% | [5] 35% | [6] 61.3% | [7] 78.3% | [10] 82.2% | [9] 60.8%

O=C(Cc1ccccc1)c1ccc(Cl)cc1
inactive: [1] 119% | [2] 123% | [3] 105% | [4] 103% | [5] 121% | [6] 111% | [7] 103% | [8] 107% | [9] 101%

CCOC(=O)C(C#N)C1CCCCC1 (stereo not drawn)
inactive: [1] 104% | [2] 79.3% | [3] 95.6% | [4] 81.3% | [5] 99.3% | [6] 91% | [7] 93.5% | [8] 122% | [9] 101%

O=C1C(=O)N(CCCCn2cc(CO)nn2)c2ccccc21
inactive: [1] 108% | [2] 98.4% | [3] 97.7% | [4] 98.2% | [5] 99.7% | [6] 101% | [7] 102% | [8] 101% | [10] 105% | [9] 94.5%

Cc1cc2cc3cc(C)c(N(C)C)cc3[n+](C)c2cc1N(C)C
inactive: [1] 24.2% | [2] 44.7% | [3] 19.9% | [4] 57.1% | [5] 25% | [6] 11.7% | [7] 16.6% | [9] 41.2%
active: [8] 9.99%

O=C1c2cccnc2C(=O)c2c1c(C(=O)OCCN1CCCCC1)c1ccccn21
active: [1] -89.7% | [2] -40.9% | [3] -74.3% | [4] -27.9% | [5] -44.5% | [6] -19.8% | [7] -37% | [10] -75% | [9] -20.8%

CCC(=O)OCc1cccc(OC)c1
inactive: [1] 111% | [2] 62.4% | [3] 116% | [4] 97.4% | [5] 103% | [6] 107% | [7] 104% | [8] 98% | [9] 96.3%

O=C1C=CC(=O)N1c1ccc(Cc2ccc(N3C(=O)C=CC3=O)cc2)cc1
inactive: [1] 111% | [2] 66.4% | [3] 88.2% | [4] 90.3% | [5] 106% | [6] 118% | [7] 121% | [8] 93.4% | [9] 96.8%

C/C(=C(/c1ccc(O)cc1)c1ccc(Cl)cc1)c1ccccc1
active: [1] -75.2% | [2] -1.81% | [3] -94.6% | [4] -83.3% | [5] -79.3% | [6] -83.4% | [7] -95.1% | [8] -96% | [10] -74.6% | [9] -78.1%

C/C(Cc1ccc(Cl)cc1)=C(\c1ccc(OCCN2CCCCCC2)cc1)c1ccc(OC(=O)Cc2ccccc2)cc1
active: [2] 1.27%
inactive: [1] 75.9% | [3] 69.5% | [4] 82.4% | [5] 53.6% | [6] 60.2% | [7] 90.4% | [8] 81.5% | [10] 89.3% | [9] 21.8%

CCCCCCCCCCCCCC1=NCCN1CCO
inactive: [1] 116% | [3] 104% | [4] 51.3% | [5] 59.5% | [6] 152% | [7] 136%
active: [2] 5.11% | [8] -70% | [9] 2.59%

Cc1ccc(N)cc1F
inactive: [1] 109% | [2] 99.1% | [3] 93.5% | [4] 82% | [5] 104% | [6] 98.6% | [7] 110% | [8] 100% | [9] 88.2%

CCN(CC)c1ccc(/C=C/C2=[N+](C)c3ccccc3C2(C)C)cc1
inactive: [1] 14.3% | [2] 28.3% | [3] 19% | [5] 33.7% | [6] 17% | [8] 14.7% | [9] 22.4%
active: [4] 7.79% | [7] -19%

CC1CN(Cc2ccco2)C(=S)N(c2ccccc2)C1=O (stereo not drawn)
inactive: [1] 110% | [2] 62.7% | [3] 97.8% | [4] 106% | [5] 111% | [6] 105% | [7] 92.3% | [8] 90.8% | [9] 99.6%

COc1cc2c(c(OC)c1OC)-c1ccc(N=NC(N)=S)c(=O)cc1[C@@H](NC(C)=O)CC2
inactive: [3] 61.2% | [10] 49.5%
active: [1] -40.1% | [2] 9.08% | [4] 9.7% | [5] -13.5% | [6] 9.15% | [7] 6.76% | [8] 1.01% | [9] -39.1%

Cc1cc(-c2nc3ccccc3s2)ccc1NC(=O)COc1ccc(Cl)cc1
inactive: [1] 130% | [2] 93.7% | [3] 106% | [4] 96.9% | [5] 139% | [6] 109% | [7] 120% | [8] 105% | [10] 120% | [9] 100%

CC1=NNC(=O)C1C (stereo not drawn)
inactive: [1] 104% | [2] 97.3% | [3] 467% | [4] 109% | [5] 90.5% | [6] 107% | [7] 110% | [8] 111% | [9] 96.8%

COc1cnc2c(c1)C(=O)c1c-2n(CCCBr)c(=O)c2cc([N+](=O)[O-])ccc12
active: [1] 7.11% | [3] -2.44% | [5] -10.8% | [6] 9.06% | [7] -11.3% | [10] -32.3% | [9] 3.34%
inactive: [2] 11.7% | [4] 24.3%

COc1cc(C2CC(=O)c3c(C)nn(-c4nc5ccccc5[nH]4)c3C2)cc(OC)c1OC (stereo not drawn)
active: [6] 7.82%
inactive: [1] 85% | [2] 71.7% | [3] 75.1% | [4] 29.5% | [5] 30.3% | [7] 64.7% | [10] 98.7% | [9] 102%

CC/C=C\C[C@H](O)C/C=C1/C(=O)C=C[C@@H]1C/C=C\CCCC(=O)OC(C)C
active: [2] -7.12% | [3] -56.2% | [4] 7.13% | [5] -82.7% | [7] -24.7% | [10] -51% | [9] -31.3%
inactive: [1] 11.5% | [6] 12.9%

COc1cc(/C=N/N(C)C)ccc1O
inactive: [1] 110% | [2] 101% | [3] 105% | [4] 93.1% | [5] 105% | [6] 101% | [7] 104% | [10] 89.1% | [9] 108%

O=C1c2cc3c(cc2-c2c1c1cc(Cl)c(Cl)cc1c(=O)n2CCCn1ccnc1)OCO3
active: [1] 8.73% | [5] 3.03% | [7] -17.4% | [10] -17.1% | [9] -11.1%
inactive: [2] 16.3% | [3] 23.2% | [4] 41.4% | [6] 17.7%

Oc1ccc2c(=S)cc(-c3ccc(Br)cc3)oc2c1O
active: [4] 3.73% | [6] 9.4%
inactive: [1] 25.5% | [2] 20.7% | [3] 38.3% | [5] 33.4% | [7] 100% | [10] 67.5% | [9] 12.3%

COc1cc(C2CC(=O)Nc3c2cnn3Cc2ccco2)cc2c1OCCO2 (stereo not drawn)
inactive: [1] 104% | [2] 29.6% | [3] 102% | [4] 101% | [5] 62.4% | [6] 82.5% | [7] 62% | [10] 82.2% | [9] 70.5%

NC(=S)N/N=C/c1cc(-c2cccc(N)c2)ccn1
inactive: [1] 28.1% | [2] 14.9% | [3] 15.6% | [4] 57.6% | [5] 34.5% | [6] 21.2% | [10] 29.3%
active: [7] 9.47% | [9] 1.75%

COc1cc2nc3cc([N+](=O)[O-])ccc3c(NCCCNCC(C)(C)O)c2cc1OC
active: [1] -34.3% | [2] 0.851% | [3] -81.8% | [4] -62.5% | [5] -81.9% | [6] -57.4% | [7] -41.2% | [10] -64.2% | [9] -77.3%
